Experimental data published in ChEMBL document CHEMBL1157539, “Thousands of chemical starting points for antimalarial lead identification” (Nature, 2010).

Assays:
Format in all cases: functional
[1] = test system: Plasmodium falciparum; assay: GSK_TCMDC: Inhibition of Plasmodium falciparum 3D7 in whole red blood cells, using parasite LDH activity as an index of growth. Test compounds present at 2uM
[2] = test system: Plasmodium falciparum; assay: GSK_TCMDC: Inhibition of Plasmodium falciparum Dd2 in whole red blood cells, using parasite LDH activity as an index of growth. Test compounds present at 2uM
[3] = test system: HepG2; assay: GSK_TCMDC: Percent inhibition of human HepG2 cell line. Test compounds present at 10uM.

SMILES | Inhibition [1] | Inhibition [2] | Inhibition [3]
O=C(NCCN1CCCC1)c1cccc(-c2ccc(-c3nc4ccccc4[nH]3)s2)c1 | 96% | 13% | 27%
O=C(NCCCCN1CCC(c2ccc3ccccc3c2O)CC1)c1ccc(NC(=O)c2ccc(Cl)cc2)cc1 | 100% | 89% | 34%
CC(=O)N1N=C(c2ccc(F)cc2)Sc2c1nc(-c1ccccc1)n2C(C)=O | 99% | 67% | 0%
CCCOc1ccccc1-c1nc2[nH]c3c(c2c(=O)[nH]1)CCN(C)C3 | 87% | 70% | 8%
O=C(O)C(F)(F)F.OCC1CCN(Cc2ccc(-c3ccc(-c4nc5cc(C(F)(F)F)ccc5[nH]4)s3)cc2)CC1 | 100% | 90% | 35%
COc1ccc(-c2nc(NC(=O)Cc3ccc(OC)c(OC)c3)sc2C)cc1 | 93% | 22% | 33%
CC1(C)[C@H]2CC[C@@H](CNc3nc(NCCc4c[nH]cn4)nc(Nc4ccc5c(c4)OCO5)n3)[C@@H]1C2 | 100% | 88% | 3%
C[C@H](NC(=O)c1c(OC2CN(C(c3ccccc3)c3ccccc3)C2)c(-c2ccccc2)nc2ccccc12)C1CCCCC1 | 92% | 74% | 0%
CN1CCN(Cc2cc(NC(=O)c3ccc(-c4ccc(Cl)cc4Cl)cc3)ccc2-c2ccccc2)CC1 | 95% | 21% | 52%
COc1cccc2cc(C(=O)N[C@@H](CC(C)C)C(=O)N[C@H](/C=N/NC(=O)OC(C)(C)C)CC(=O)OC(C)(C)C)oc12 | 85% | 57% | 4%
CS(=O)(=O)NCCCNCc1cccc(-c2ccc(-c3nc4cc(C(F)(F)F)ccc4[nH]3)s2)c1.O=C(O)C(F)(F)F | 100% | 51% | 11%
CN(Cc1ccc(-c2ccc(C(F)(F)F)cc2)cc1)C(=O)Cn1c(CCc2cccc(F)c2F)cc(=O)c2ccc(OCC3CCCN3C)cc21.O=C(O)C(O)C(O)C(=O)O (centres undefined) | 87% | 37% | 100%
c1ccc2[nH]c(Nc3ccc(Nc4nc5ccccc5[nH]4)cc3)nc2c1 | 98% | 27% | 0%
O=C(Nc1ccc(F)cc1)NC1CCN(c2ccnc3cc(Cl)ccc23)C1.O=C(O)C(F)(F)F (centres undefined) | 100% | 67% | 17%
Cc1ccc2c(-c3ccc([N+](=O)[O-])o3)cc(C)nc2c1 | 95% | 47% | 20%
Nc1nc(O)c2cc(CN(C=O)c3ccc(C(=O)N[C@@H](CCC(=O)O)C(=O)O)cc3)ccc2n1 | 93% | 94% | 0%
O=C(Nc1nc2cc(S(=O)(=O)NCCCN3CCOCC3)ccc2n1CCCn1ccnc1)c1ccc(Cl)cc1.O=C(O)C(F)(F)F | 95% | 0% | 0%

SMILES | Inhibition [1] | Inhibition [2] | Inhibition [3]
CCOc1ccc(C(Cc2ccccc2)NC(=O)c2cccnc2)cc1OCC (centres undefined) | 100% | 98% | 0%
Cc1nc(N)nc(N)c1OCCCCCCOc1ccccc1.Cl | 95% | 0% | 59%
Cc1cccc2nc(C3CCN(CC4CCN(C(=O)/C=C/c5ccc(Cl)c(Cl)c5)CC4)CC3)[nH]c12 | 100% | 79% | 46%
CC1(C)N=C(N)N=C(N)N1c1ccc(Oc2ccccc2)cc1.Cl | 98% | 3% | 13%
CCN(CC)c1nc(Nc2cc(C)ccc2C)nc(Nc2ccccc2O)n1 | 100% | 99% | 0%
COc1cccc(OC(C)(C)c2nc(N[C@@H](C)c3ccccc3)c3cn[nH]c3n2)c1 | 89% | 69% | 44%
COc1ccc(NC(=O)CSc2nc(-c3ccccc3Cl)ns2)cc1 | 96% | 75% | 11%
O=C(/C=C/c1ccc(Cl)c(Cl)c1)NCCCCCCN1CCN(C(=O)Nc2ccc(F)c(Cl)c2)CC1 | 86% | 2% | 40%
CN(C)C(=O)c1ccc(CN(Cc2cccc(OC(C)(C)C)c2)Cc2ccc3c(c2)OCCO3)cc1 | 96% | 96% | 0%
CCCCCCN1CCCN(Cc2ccc(C(=O)Nc3cccc(CC)c3)cc2)CC1.O=C(O)C(F)(F)F | 85% | 54% | 31%
Cc1nc(N)nc(N)c1CCCOc1cccc(Cl)c1 | 96% | 0% | 16%
N#Cc1ccc(CNCCCCCCCNCc2ccc(-c3ccccc3)cc2)cc1 | 87% | 10% | 19%
c1ccc(Oc2ccc(Nc3ccnc4cc(-c5csc(CN6CCCCC6)n5)ccc34)cc2)nc1 | 100% | 95% | 22%
COc1ccc2cc(C(c3nnnn3CC3CCCO3)N3CCc4ccccc43)c(=O)[nH]c2c1 (centres undefined) | 94% | 3% | 0%
O=C(Nc1ccc(-c2nc3ccccc3[nH]2)cc1)c1cccc([N+](=O)[O-])c1 | 100% | 56% | 45%
CCCOc1cccc(C(=O)N[C@@H](Cc2ccccc2)[C@H](O)CNCc2cccc(OC)c2)c1 | 100% | 18% | 14%
